Experimental data reported in PubChem BioAssay AID1159580 (chemical genetic matrix, 2015).
Hit rate of the full screen: of about 5,500 compounds, about 2,000 (36%) were called active. Inconclusive results (about 18%) are left out. Rule as the data show it: active = normalized growth mostly below about 0.91 (no sharp cut-off); inconclusive = no clear call, values can overlap the other calls; inactive = mostly above about 0.92. The list shows a part of the results.

Assay: chemical genetic growth profiling, strain panel (AID 1159580);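 also: tested at 20 µM; growth read once vehicle control cultures reached saturation at 30 °C; 1 = growth at the plate median or of vehicle wells; lower values mean less growth of the strain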
Conditions: S. cerevisiae deletion strains, growth OD
[1] = locus YAR019C, strain CDC15, stronger effect = lower value
[2] = locus YBL105C, strain PKC1, stronger effect = lower value
[3] = locus YBR135W, strain CKS1, stronger effect = lower value
[4] = locus YBR136W, strain MEC1, stronger effect = lower value
[5] = locus YBR160W, strain CDC28, stronger effect = lower value
[6] = locus YDL017W, strain CDC7, stronger effect = lower value
[7] = locus YDL028C, strain MPS1, stronger effect = lower value
[8] = locus YDL101C, strain DUN1, stronger effect = lower value
[9] = locus YDL108W, strain KIN28, stronger effect = lower value
[10] = locus YDL132W, strain cdc53, stronger effect = lower value
[11] = locus YDL214C, strain PRR2, stronger effect = lower value
[12] = locus YDR052C, strain DBF4, stronger effect = lower value
[13] = locus YDR054C, strain cdc34, stronger effect = lower value
[14] = locus YDR226W, strain ADK1, stronger effect = lower value
[15] = locus YDR477W, strain SNF1, stronger effect = lower value
[16] = locus YER123W, strain YCK3, stronger effect = lower value
[17] = locus YER133W, strain GLC7, stronger effect = lower value
[18] = locus YFL009W, strain cdc4, stronger effect = lower value
[19] = locus YFL029C, strain CAK1, stronger effect = lower value
[20] = locus YFR003C, strain YPI1, stronger effect = lower value
[21] = locus YFR019W, strain FAB1, stronger effect = lower value
[22] = locus YFR028C, strain CDC14, stronger effect = lower value
[23] = locus YGR040W, strain KSS1, stronger effect = lower value
[24] = locus YGR052W, strain FMP48, stronger effect = lower value
[25] = locus YGR092W, strain DBF2, stronger effect = lower value
[26] = locus YHR030C, strain SLT2, stronger effect = lower value
[27] = locus YHR079C, strain IRE1, stronger effect = lower value
[28] = locus YHR082C, strain KSP1, stronger effect = lower value
[29] = locus YHR205W, strain SCH9, stronger effect = lower value
[30] = locus YIL147C, strain SLN1, stronger effect = lower value
[31] = locus YJL095W, strain BCK1, stronger effect = lower value
[32] = locus YJL128C, strain PBS2, stronger effect = lower value
[33] = locus YJL157C, strain FAR1, stronger effect = lower value
[34] = locus YJR016C, strain ILV3, stronger effect = lower value
[35] = locus YJR066W, strain TOR1 (second series), stronger effect = lower value
[36] = locus YJR066W, strain TOR1, stronger effect = lower value
[37] = locus YKL048C, strain ELM1, stronger effect = lower value
[38] = locus YKL067W, strain YNK1, stronger effect = lower value
[39] = locus YKL101W, strain HSL1, stronger effect = lower value
[40] = locus YKL193C, strain SDS22, stronger effect = lower value
[41] = locus YKL203C, strain TOR2, stronger effect = lower value
[42] = locus YLR113W, strain HOG1, stronger effect = lower value
[43] = locus YLR133W, strain CKI1, stronger effect = lower value
[44] = locus YLR403W, strain SFP1, stronger effect = lower value
[45] = locus YML070W, strain DAK1, stronger effect = lower value
[46] = locus YMR001C, strain CDC5, stronger effect = lower value
[47] = locus YMR205C, strain PFK2 (second series), stronger effect = lower value
[48] = locus YMR277W, strain FCP1, stronger effect = lower value
[49] = locus YNL006W, strain LST8, stronger effect = lower value
[50] = locus YNL020C, strain ARK1, stronger effect = lower value
[51] = locus YNL161W, strain CBK1, stronger effect = lower value
[52] = locus YNL183C, strain NPR1, stronger effect = lower value
[53] = locus YNL207W, strain RIO2, stronger effect = lower value
[54] = locus YNL222W, strain SSU72, stronger effect = lower value
[55] = locus YNL307C, strain MCK1 (second series), stronger effect = lower value
[56] = locus YOL078W, strain AVO1, stronger effect = lower value
[57] = locus YOL136C, strain PFK27, stronger effect = lower value
[58] = locus YOR061W, strain CKA2, stronger effect = lower value
[59] = locus YOR119C, strain RIO1, stronger effect = lower value
[60] = locus YOR231W, strain MKK1, stronger effect = lower value
[61] = locus YOR329C, strain SCD5, stronger effect = lower value
[62] = locus YPL031C, strain PHO85, stronger effect = lower value
[63] = locus YPL153C, strain RAD53, stronger effect = lower value
[64] = locus YPL204W, strain HRR25, stronger effect = lower value
[65] = locus YPL209C, strain IPL1, stronger effect = lower value
[66] = locus YPR025C, strain CCL1, stronger effect = lower value
[67] = locus YPR106W, strain ISR1, stronger effect = lower value
[68] = locus YPR111W, strain DBF20, stronger effect = lower value
[69] = strain NNK1, stronger effect = lower value
[70] = strain TSCII, stronger effect = lower value
[71] = locus YPL256C, strain CLN2, stronger effect = lower value

Measured: normalized growth

O=C(OCc1ccccc1Br)c1cc([N+](=O)[O-])cc([N+](=O)[O-])c1
inactive: [1] 0.973 | [2] 0.986 | [3] 0.969 | [4] 0.98 | [5] 0.988 | [6] 0.984 | [7] 0.981 | [8] 0.985 | [9] 0.969 | [10] 0.961 | [11] 0.846 | [12] 0.984 | [13] 0.965 | [14] 0.981 | [15] 0.841 | [16] 0.84 | [17] 0.888 | [18] 0.983 | [19] 0.975 | [20] 0.977 | [21] 0.905 | [22] 0.974 | [23] 0.868 | [24] 0.871 | [25] 0.757 | [26] 0.92 | [27] 0.96 | [28] 0.923 | [29] 0.83 | [30] 0.976 | [31] 0.92 | [32] 0.944 | [33] 0.825 | [34] 0.973 | [35] 0.781 | [36] 0.885 | [37] 0.922 | [38] 0.876 | [39] 0.88 | [40] 0.974 | [41] 0.939 | [42] 0.892 | [43] 0.887 | [44] 0.857 | [45] 0.825 | [46] 0.967 | [47] 0.842 | [48] 0.988 | [49] 0.974 | [50] 0.869 | [51] 0.988 | [52] 0.947 | [53] 0.966 | [54] 0.989 | [55] 0.877 | [56] 0.978 | [57] 0.867 | [58] 0.809 | [59] 0.952 | [60] 0.937 | [61] 0.973 | [62] 0.876 | [63] 0.866 | [64] 0.86 | [65] 0.984 | [66] 0.982 | [67] 0.976 | [68] 0.973 | [69] 0.977 | [70] 0.976

N/C(=N/OC(=O)c1ccc([N+](=O)[O-])cc1)c1c(Cl)cccc1Cl
inactive: [1] 0.939 | [2] 0.946 | [3] 0.949 | [4] 0.941 | [5] 0.967 | [6] 0.958 | [7] 0.948 | [8] 0.975 | [9] 0.952 | [10] 0.938 | [11] 0.91 | [12] 0.955 | [13] 0.94 | [14] 0.944 | [15] 0.764 | [16] 0.936 | [17] 0.805 | [18] 0.935 | [19] 0.953 | [20] 0.95 | [21] 0.825 | [22] 0.942 | [23] 0.848 | [24] 0.71 | [27] 0.536 | [28] 0.872 | [30] 0.94 | [32] 0.973 | [33] 0.863 | [34] 0.942 | [36] 0.642 | [37] 1.02 | [38] 0.924 | [39] 0.911 | [40] 0.935 | [41] 0.758 | [43] 0.898 | [44] 0.69 | [45] 0.883 | [46] 0.941 | [47] 0.905 | [48] 0.921 | [49] 0.958 | [50] 0.881 | [51] 0.954 | [52] 0.578 | [53] 0.915 | [54] 0.954 | [56] 0.938 | [57] 0.936 | [58] 0.919 | [59] 0.746 | [61] 0.954 | [62] 0.7 | [63] 0.693 | [64] 0.671 | [65] 0.955 | [66] 0.955 | [67] 0.984 | [68] 0.979 | [69] 0.982 | [70] 0.942
active: [25] 0.465 | [26] 0.268 | [29] 0.449 | [31] 0.418 | [35] 0.598 | [42] 0.661 | [55] 0.613 | [60] 0.57 | [71] 0.733

CC1CC(=O)Nc2ccccc2N1C(=O)c1ccc([N+](=O)[O-])cc1 (stereo not given)
inactive: locus YAL013W, strain DEP1, stronger effect = lower value 1.01 | locus YBR229C, strain ROT2, stronger effect = lower value 1.01 | locus YCL061C, strain MRC1, stronger effect = lower value 1.02 | [8] 1.05 | locus YDL134C, strain PPH21, stronger effect = lower value 1.01 | locus YDR150W, strain NUM1, stronger effect = lower value 0.937 | locus YEL061C, strain CIN8, stronger effect = lower value 0.991 | locus YGR078C, strain PAC10, stronger effect = lower value 1.03 | [26] 1.01 | locus YHR087W, strain rtc3, stronger effect = lower value 0.978 | locus YJL187C, strain SWE1, stronger effect = lower value 1.01 | locus YJR043C, strain POL32, stronger effect = lower value 1.02 | locus YJR075W, strain HOC1, stronger effect = lower value 1.01 | locus YLR039C, strain RIC1, stronger effect = lower value 1.03 | locus YLR058C, strain SHM2 (second series), stronger effect = lower value 0.998 | locus YLR085C, strain ARP6, stronger effect = lower value 1.03 | locus YLR262C, strain YPT6, stronger effect = lower value 1 | locus YML094W, strain GIM5, stronger effect = lower value 1.02 | locus YMR219W, strain ESC1, stronger effect = lower value 1.01 | locus YMR263W, strain SAP30, stronger effect = lower value 1.05 | locus YNL153C, strain GIM3, stronger effect = lower value 1.02 | locus YNL298W, strain CLA4 (second series), stronger effect = lower value 1.05 | locus YNL322C, strain KRE1, stronger effect = lower value 1 | locus YNR030W, strain Alg12, stronger effect = lower value 1.02 | locus YOL006C, strain TOP1, stronger effect = lower value 1.01 | locus YPL055C, strain LGE1, stronger effect = lower value 0.996 | locus YPL241C, strain CIN2, stronger effect = lower value 1.02 | locus YPR135W, strain CTF4, stronger effect = lower value 1.03

N/C(=N/OC(=O)c1cnn(-c2ccc([N+](=O)[O-])cc2)c1C(F)(F)F)c1ccc(Cl)cc1
inactive: [1] 0.985 | [2] 0.972 | [3] 0.964 | [4] 0.971 | [5] 0.974 | [6] 0.984 | [7] 0.985 | [8] 0.992 | [9] 0.975 | [10] 0.974 | [11] 0.937 | [12] 0.983 | [13] 0.97 | [14] 0.982 | [15] 0.944 | [16] 0.96 | [17] 0.82 | [18] 0.982 | [19] 0.973 | [20] 0.98 | [21] 0.974 | [22] 0.979 | [23] 0.916 | [24] 1.06 | [25] 0.964 | [26] 1.01 | [27] 1.04 | [28] 1.07 | [29] 0.699 | [30] 0.979 | [31] 1.04 | [32] 0.98 | [33] 0.973 | [34] 0.976 | [35] 0.955 | [36] 1.01 | [37] 0.993 | [38] 0.972 | [39] 0.983 | [40] 0.982 | [41] 1.04 | [42] 0.98 | [43] 0.881 | [44] 0.74 | [45] 0.92 | [46] 0.981 | [47] 0.886 | [48] 0.981 | [49] 0.99 | [50] 0.989 | [51] 0.979 | [52] 1.01 | [53] 0.98 | [54] 0.969 | [55] 0.987 | [56] 0.969 | [57] 0.979 | [58] 0.912 | [59] 1.06 | [60] 0.961 | [61] 0.985 | [62] 0.974 | [63] 0.976 | [64] 1.01 | [65] 0.978 | [71] 0.961 | [66] 0.973 | [67] 0.993 | [68] 0.976 | [69] 0.995 | [70] 0.989
